# Source: the supplement of paper PMC7393113
# ± gives the standard deviation of the averaged measurements.
# Tested on: iBMDM (immortalised mouse bone-marrow-derived macrophages), LPS-stimulated
# Test: mitochondrial superoxide (MitoSOX fluorescence) fold increase over unstimulated control; higher = more LPS-induced mitochondrial ROS (less inhibition)
# Conditions: inhibitor concentration: 500 nM; LPS: 100 ng/ml; time after LPS: 1 h
# In short: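 Cells were immortalised mouse bone-marrow-derived macrophages, plated in triplicate and switched to phenol-red-free 1% FCS/DMEM for 20 h. Kinase inhibitors (500 nM, 30 min) preceded MitoSox loading (1 μM, 10 min) and LPS addition (100 ng/ml), with 510/580 nm fluorescence read every 60 min for 4 h. Mitochondrial superoxide is reported as averaged fold induction over untreated macrophages.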
row,Structure (SMILES),mitochondrial superoxide
1,Cc1cc(CN2CCN(c3c(Br)cnc4nc(-c5ccc(N6CCN(C)CC6)cc5)[nH]c34)CC2)no1,1.27 ± 0.038
2,COc1cc2nccc(Oc3ccc(NC(=O)NC4CC4)c(Cl)c3)c2cc1C(N)=O [Lenvatinib (E7080)],1.45 ± 0.042
3,Cn1cc(-c2ccc3ncc(Cc4ccc5ncccc5c4)n3n2)cn1,1.24 ± 0.1
4,C[C@@H]1CN(CC(=O)Nc2ccc3c(c2)Cc2cccc(-c4cc(=O)cc(N5CCOCC5)o4)c2S3)C[C@H](C)O1,1.2 ± 0.07
5,Cc1nc(NC(=O)N2CCC[C@H]2C(N)=O)sc1-c1csc(C(C)(C)C)n1,1.31 ± 0.053
6,CCn1c(N)c(C(=O)NC)c(=O)c2ccc(C#CC(C)(O)COC)nc21 (centres undefined),1.11 ± 0.027
7,C[C@@H]1COCCN1c1cc(C2(S(C)(=O)=O)CC2)nc(-c2cccc3[nH]ccc23)n1,1.19 ± 0.055
8,O=C(c1ccc(/C=C/c2n[nH]c3ccccc23)cc1)N1CCNCC1,1.09 ± 0.063
9,O=C(/C=C/c1ccc(O)c(O)c1)c1ccc(O)cc1O [Butein],1.49 ± 0.065
10,C=CC(=O)Nc1ccc2ncnc(Nc3ccc(OCc4cccc(F)c4)c(Cl)c3)c2c1,1.18 ± 0.017
11,CC1(C)CNc2cc(NC(=O)c3cccnc3NCc3ccncc3)ccc21 [Motesanib Diphosphate (AMG-706)],1.55 ± 0.066
12,COc1cc2ncnc(Nc3ccc(Cl)cc3F)c2cc1OC,1.12 ± 0.029
13,Cc1c(NC(=O)OC[C@@H]2COCCN2)cn2ncnc(Nc3ccc4c(cnn4Cc4cccc(F)c4)c3)c12,1.57 ± 0.034
14,Cc1cnc(-c2cnc(NCCNc3ccc(C#N)cn3)nc2-c2ccc(Cl)cc2Cl)[nH]1,1.14 ± 0.048
